Growth inhibition data for 20 compounds are collected here from PubChem BioAssay (NCI).

About 79,000 compounds went through this panel and 15% of them were active in at least one assay; those are over-represented in the sample as a whole. Values without a mark were called inactive. Activity calls are given as the source filed them. Cut-off read from the data, not from the text of the source: active = growth inhibition above about 70%; inactive = the rest.

Assay [1] in a line: NCI Yeast Anticancer Drug Screen. Data for the rad50 strain (AID 155).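 Note: 0% = growth of vehicle-only cultures of the same strain.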 As to conditions: S. cerevisiae rad50 strain growth inhibition; at 50.0 µM; stronger effect = higher value. In a few lines: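 Yeast carrying a defined DNA repair defect were exposed to test compounds, and growth was compared with vehicle-treated controls to give percent inhibition.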
Assay [2] can be described thus: NCI Yeast Anticancer Drug Screen. Data for the mec2-1 strain (AID 157). The conditions noted are these: S. cerevisiae mec2-1 strain, at 50.0 µM, stronger effect = higher value. Summed up:
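mec2-1 yeast strain, carrying an alteration in DNA damage repair or cell cycle control, was exposed to compounds; growth inhibition was measured relative to vehicle-treated controls.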

Assay [3] can be described thus: NCI Yeast Anticancer Drug Screen. Data for the sgs1 mgt1 strain (AID 161).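 Note: 0% = growth of cultures given vehicle only.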 As to conditions: S. cerevisiae sgs1 mgt1 strain, at 50.0 µM, stronger effect = higher value. In a few lines: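 Percent growth inhibition was derived by comparing compound-exposed mutant yeast with vehicle-exposed cultures. The strain carries alterations in DNA damage repair.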
Assay [4] can be described thus: NCI Yeast Anticancer Drug Screen. Data for the cln2 rad14 strain (AID 165).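 Note: 0% = growth equal to vehicle treated cultures.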 As to conditions: S. cerevisiae cln2 rad14 strain, at 50.0 µM, stronger effect = higher value. In a few lines: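 Yeast carrying cln2 and rad14 alterations (cell cycle control and DNA damage repair) were exposed to compounds. Growth inhibition was measured against vehicle-treated controls.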
Assay [5] in a line: NCI Yeast Anticancer Drug Screen. Data for the bub3 strain (AID 167). The conditions noted are these: S. cerevisiae bub3 mutant strain, at 50.0 µM, stronger effect = higher value. Summed up: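 Compounds were applied to a genetically altered yeast strain carrying a cell-cycle control defect. Growth inhibition was scored against vehicle-treated controls.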
The nature of assay [6]: NCI Yeast Anticancer Drug Screen. Data for the mlh1 rad18 strain (AID 175). As to conditions: S. cerevisiae mlh1 rad18 strain growth inhibition; at 50.0 µM; stronger effect = higher value. Summed up: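 Growth inhibition of the yeast strain was measured after compound exposure and expressed relative to vehicle-treated controls. The strain carries defined defects in DNA damage repair.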

Regarding `c1ccc(-c2cc(-c3cc(-c4ccccc4)n[nH]3)[nH]n2)cc1`, the growth inhibition in assay [1] is -9.95%; in assay [2], -8.15%; in assay [3], -21.4%; in assay [4], -19.2%; in assay [5], -16.6%; in assay [6] it was -37.1%.
Consider `O=C(c1ccccc1)N1C2C3CC(OCc4ccccc4)(OCc4ccccc4)C(O3)C21` (stereo not given), for which the growth inhibition in assay [1] is -8.35%; in assay [2] it was -3.3%; in assay [3], -16.4%; in assay [4] it was -12.6%; in assay [5], 16.8%; in assay [6], -9.95%.
As for `OC1COCCC(O)(CNCc2ccccc2)C1O` (stereo not given), the growth inhibition in assay [1] is 7.4%; in assay [2], 16.6%; in assay [3] it was -3.95%; in assay [4], 8.15%; in assay [5], -6.95%; in assay [6] it was -9.1%.
For the compound `CCNC(=O)C1CCN(Cc2c[nH]c3ccccc23)CC1`, the growth inhibition in assay [1] is -19.4%; in assay [2], 0.1%; in assay [3], 33.2%; in assay [4], -12.9%; in assay [5], 0.6%; in assay [6], -18.1%.
On to `O=C1NC(N2CCOCC2)=N/C1=C\c1ccccc1`, for which the growth inhibition was 8% in assay [1]; 11.2% in assay [2]; -9.8% in assay [3]; -3.65% in assay [4]; -1.2% in assay [5]; -15.3% in assay [6].
As for `CC(C)(C)c1ccc(C(=O)NCSCC(NC(=O)CCC(N)C(=O)O)C(=O)NCC(=O)O)cc1` (stereo not given), the growth inhibition was -10.4% in assay [1]; 1% in assay [2]; -10.7% in assay [3]; -7.75% in assay [4]; 0.85% in assay [5]; 14.8% in assay [6].
In the case of `O=C(O)c1[nH]c(=O)[nH]c(=O)c1C(=O)O`, the growth inhibition is -20.6% in assay [1]; 0.55% in assay [2]; -15.1% in assay [3]; 18.8% in assay [4]; -17.6% in assay [5]; -15% in assay [6].
In the case of `O=[N+]([O-])c1ccc(OC(=S)Oc2ccc([N+](=O)[O-])cc2)cc1`, the growth inhibition in assay [1] is 3.45%; in assay [2], -16.7%; in assay [3], 2.9%; in assay [4], -4.4%; in assay [5], -0.05%; in assay [6], 1.8%.
For the compound `CCOC(=O)C1Cc2cc(C)c(C)cc2N(C)C1=O` (stereo not given), the growth inhibition in assay [1] is 7.6%; in assay [2] it was -10.2%; in assay [3], 5.9%; in assay [4], -22.5%; in assay [5] it was 22.1%; in assay [6] it was -3.6%.
Turning to `N#CCCC(CCC#N)(CCC(CCC#N)(CCC#N)[N+](=O)[O-])[N+](=O)[O-]`, the growth inhibition is -4.05% in assay [1]; 11% in assay [2]; 10.8% in assay [3]; -11.6% in assay [4]; 8.8% in assay [5]; 6.3% in assay [6].
For the compound `O=C1CN(/N=C/c2ccc(-c3ccc(Cl)c(Cl)c3)o2)C(=O)N1`, the growth inhibition is 28.9% in assay [1]; 14.4% in assay [2]; 29.1% in assay [3]; 3.2% in assay [4]; 10% in assay [5]; 5.5% in assay [6].
Take `CCOC(=O)NC(C#N)=C(Cl)Cl`: the growth inhibition is 37.5% in assay [1]; 47% in assay [2]; 49% in assay [3]; 14.1% in assay [4]; 38.5% in assay [5]; 43.6% in assay [6].
`O=C(O)c1ccc([N+](=O)[O-])cc1OCc1ccccc1`: the growth inhibition is 13.4% in assay [1]; -5.1% in assay [2]; 12.9% in assay [3]; -39% in assay [4]; -3.4% in assay [5]; 3.95% in assay [6].
`COc1cccc2c1OCC1Cc3ccccc3OC21` (stereo not given): the growth inhibition is 72.2% (active) in assay [1]; 45% in assay [2]; 85.7% (active) in assay [3]; 72.2% (active) in assay [4]; 51.8% in assay [5]; 95.7% (active) in assay [6].
For the compound `CCc1n[nH]c(=O)n1/N=C/c1ccc(C)cc1`, the growth inhibition in assay [1] is -0.2%; in assay [2], -3.3%; in assay [3], -4.85%; in assay [4], -0.3%; in assay [5] it was 3.8%; in assay [6] it was -2.25%.
Regarding `O=C(Nc1ccc(F)cc1)Nc1ccc(I)cc1`, the growth inhibition in assay [1] was 13.2%; in assay [2], 1.15%; in assay [3] it was 5.6%; in assay [4], 15.4%; in assay [5] it was 17.2%; in assay [6], 8.95%.
With `NCCCn1cnc2c(N)ncnc21`, the growth inhibition in assay [1] is 8.95%; in assay [2], -1.55%; in assay [3], -4.55%; in assay [4], -18.6%; in assay [5], -16.4%; in assay [6], 0.65%.
`O=C(Nc1ccc(N=C=S)cc1Cl)c1ccc2ccccc2c1O`: the growth inhibition in assay [1] is 15.6%; in assay [2], 14.3%; in assay [3], 6.75%; in assay [4], 12.6%; in assay [5], 4.05%; in assay [6], 8.25%.
For the compound `CCC(c1ccccc1)C(C(=O)O)C(=O)O` (stereo not given), the growth inhibition in assay [1] is 5.95%; in assay [2], -5.35%; in assay [3] it was 0.55%; in assay [4], -16.8%; in assay [5], 6.35%; in assay [6], 6.65%.
On to `O=C(c1ccc(Br)cc1)C(C(c1ccccc1)N1CCOCC1)N1CCOCC1` (stereo not given), for which the growth inhibition is 3.1% in assay [1]; -1.1% in assay [2]; -9.6% in assay [3]; -19.5% in assay [4]; -20.6% in assay [5]; 31.9% in assay [6].
